In PubChem BioAssay (NCI) one finds growth data, which are given here for 8 compounds.

About 83,000 compounds went through this panel and 20% of them were active in at least one assay; those are over-represented in the sample as a whole.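 Activity criterion: percent growth below 10, measured after cells in 96-well plates were exposed to a single compound concentration for 48 hours.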 Unmarked numbers belong to inactive results. Calls of active or inactive are those of the source.

Common to all, as to test: NCI-60 one-dose screen, 48 h (100 = growth as untreated, 0 = no growth, -100 = all killed)
In one assay the test system is K-562 leukemia. As to conditions: 10 µM unless noted.
Another assay concerns MALME-3M melanoma. As to conditions: 10 µM unless noted.
Another assay relates to MDA-MB-231 breast. As to conditions: 10 µM unless noted.
For another assay, the system named is RXF 393 renal. The note with it: 10 µM unless noted.
For another assay, the system named is SF-268 CNS. The note with it: 10 µM unless noted.
The next assay concerns SF-295 CNS. The note with it: 10 µM unless noted.
A further assay has as its system SF-539 CNS. The note with it: 10 µM unless noted.
For another assay, the system named is UACC-257 melanoma. As to conditions: 10 µM unless noted.
For another assay, the system named is M14 melanoma. The note with it: 10 µM unless noted.
The next assay relates to HCT-15 colon. As to conditions: 10 µM unless noted.
The next assay deals with HT29 colon. The note with it: 10 µM unless noted.
The subject of the next assay is SNB-75 CNS. As to conditions: 10 µM unless noted.
The subject of another assay is SNB-19 CNS. The note with it: 10 µM unless noted.
Another assay concerns U251 CNS. The note with it: 10 µM unless noted.
A further assay relates to PC-3 prostate. As to conditions: 10 µM unless noted.
The subject of a further assay is UACC-62 melanoma. As to conditions: 10 µM unless noted.
A further assay deals with LOX IMVI melanoma. As to conditions: 10 µM unless noted.
The next assay relates to SK-MEL-28 melanoma. The note with it: 10 µM.
The next assay concerns SK-MEL-2 melanoma. As to conditions: 10 µM unless noted.
For a further assay, the system named is SK-MEL-5 melanoma. The note with it: 10 µM unless noted.

As for `O=C(Nc1ccc(I)cc1F)c1cc(F)ccc1O`, the growth in the assay on K-562 leukemia is 6.93% (active); in the assay with MALME-3M melanoma it was -31.4% (active); in the assay on MDA-MB-231 breast, -23.7% (active); in the assay with RXF 393 renal, -2.46% (active); in the assay on SF-268 CNS, 8.56% (active); in the assay with SF-295 CNS, -68.5% (active). Further, the growth in the assay on SF-539 CNS is 1.28% (active); in the assay with UACC-257 melanoma, -17.3% (active); in the assay with M14 melanoma, -14.5% (active); in the assay with HCT-15 colon, 0.237% (active); in the assay on HT29 colon, 25.6%; in the assay on SNB-75 CNS, -20.7% (active). Moreover, the growth with SNB-19 CNS was 16.8%; with U251 CNS it was -16.8% (active); with PC-3 prostate it was 3.39% (active); in the assay on UACC-62 melanoma, -21.9% (active); in the assay with LOX IMVI melanoma, 0.316% (active); in the assay on SK-MEL-28 melanoma, -5.23% (active). Moreover, in the assay on SK-MEL-2 melanoma, the growth was -35.8% (active).
Consider `O=c1oc2ccc(Br)cc2c(=O)n1-c1ccc(I)cc1F`, for which the growth with K-562 leukemia is 5.48% (active); in the assay with MALME-3M melanoma, -28.3% (active); in the assay with MDA-MB-231 breast it was -19.1% (active); in the assay on RXF 393 renal it was -1.04% (active); in the assay with SF-268 CNS, 6.16% (active); in the assay with SF-295 CNS, -61.3% (active). Also, the growth with SF-539 CNS is 1.29% (active); in the assay on UACC-257 melanoma, -16.3% (active); in the assay with M14 melanoma, -9.72% (active); with HCT-15 colon, 1.62% (active); with HT29 colon it was 40.1%; in the assay on SNB-75 CNS it was -20.8% (active). Besides, the growth in the assay on SNB-19 CNS was 18.4%; in the assay with U251 CNS, 0.947% (active); with PC-3 prostate, -0.134% (active); in the assay on UACC-62 melanoma, -19.7% (active); with LOX IMVI melanoma, 6% (active); with SK-MEL-28 melanoma, -2% (active). In addition, the growth with SK-MEL-2 melanoma was -32.6% (active).
Regarding `O=C(Nc1ccc(Br)cc1F)c1cc(Cl)ccc1O`, the growth with K-562 leukemia was 5.34% (active); with MALME-3M melanoma, -34.7% (active); in the assay on MDA-MB-231 breast it was -27.9% (active); in the assay with RXF 393 renal, -0.138% (active); in the assay with SF-268 CNS, 2.69% (active); in the assay on SF-295 CNS, -62.6% (active). Besides, the growth is -1.11% (active) with SF-539 CNS; -14% (active) in the assay with UACC-257 melanoma; -28.3% (active) with M14 melanoma; 2.29% (active) in the assay on HCT-15 colon; 15.6% in the assay on HT29 colon; -34.7% (active) with SNB-75 CNS. For the same compound, the growth is 14% with SNB-19 CNS; -0.181% (active) with U251 CNS; -5.33% (active) in the assay with PC-3 prostate; -24.9% (active) in the assay on UACC-62 melanoma; 1.68% (active) in the assay with LOX IMVI melanoma; -6.77% (active) in the assay with SK-MEL-28 melanoma. In the assay on SK-MEL-2 melanoma, the growth is -25.8% (active).
For `COC(=O)C1=Nc2ccc(F)cc2/C1=C/c1sc(=S)[nH]c1O`, the growth with K-562 leukemia was 8.26% (active); in the assay with MALME-3M melanoma, 60.8%; in the assay on MDA-MB-231 breast it was 16.8%; in the assay with RXF 393 renal, 30.4%; in the assay on SF-268 CNS, 13.1%; with SF-295 CNS it was 13.8%. Also, the growth in the assay on SF-539 CNS was -26.6% (active); in the assay on UACC-257 melanoma, 45.9%; with M14 melanoma, 2.31% (active); with HCT-15 colon, 10.7%; in the assay on HT29 colon it was 8.16% (active); in the assay on SNB-75 CNS, 11.6%. The growth in the assay with SNB-19 CNS was 30.4%; with U251 CNS, 8.56% (active); in the assay on SK-MEL-5 melanoma, -41% (active); with UACC-62 melanoma, 53.6%; in the assay on LOX IMVI melanoma, 13%; in the assay on SK-MEL-28 melanoma, 59.4%. The growth in the assay on SK-MEL-2 melanoma was 39.5%.
Regarding `CCn1c(Cc2ccccc2Nc2c(Cl)cccc2Cl)nnc1SCC(=O)NN1C(=O)/C(=C/c2cccc(OC)c2OC)SC1=S`, the growth is 89.7% with K-562 leukemia; 97.1% with MALME-3M melanoma; 102% with MDA-MB-231 breast; 112% in the assay on RXF 393 renal; 96.1% in the assay with SF-268 CNS; 95% in the assay with SF-295 CNS. Besides, the growth in the assay with SF-539 CNS is 101%; in the assay with UACC-257 melanoma, 101%; in the assay on M14 melanoma, 103%; in the assay on HCT-15 colon, 99.8%; in the assay with HT29 colon it was 113%; in the assay with SNB-75 CNS, 87.3%. The growth with SNB-19 CNS was 91.2%; in the assay with U251 CNS it was 90.1%; in the assay with SK-MEL-5 melanoma it was 97.1%; with LOX IMVI melanoma, 92%; in the assay on SK-MEL-28 melanoma it was 104%; in the assay with SK-MEL-2 melanoma, 96.7%.
With `O=C1c2ccccc2C(=O)c2c1ccc1[nH]c(CCl)nc21`, the growth in the assay on K-562 leukemia is 2.91% (active); in the assay with MALME-3M melanoma, 11.5%; in the assay on MDA-MB-231 breast, 37.4%; in the assay with RXF 393 renal it was 34.7%; with SF-268 CNS, 24.9%; in the assay on SF-295 CNS, 65.2%. For the same compound, the growth in the assay with SF-539 CNS is 37.9%; in the assay with UACC-257 melanoma it was 28.8%; in the assay with M14 melanoma, 33.5%; with HCT-15 colon, -24.8% (active); in the assay with HT29 colon, 5.78% (active); with SNB-75 CNS it was 33.4%. For the same compound, the growth in the assay on SNB-19 CNS is 47.8%; with U251 CNS it was 9.78% (active); with PC-3 prostate, 39.3%; with UACC-62 melanoma it was 39.5%; with LOX IMVI melanoma, -36.9% (active); with SK-MEL-28 melanoma, 57.6%. Moreover, the growth in the assay with SK-MEL-2 melanoma is 27.4%.
For the compound `O=C(CN1C(=O)/C(=C\c2ccc(Cl)cc2)SC1=S)Nc1ncc(Cc2ccc(Cl)cc2)s1`, the growth with K-562 leukemia was 105%; in the assay on MALME-3M melanoma it was 99.4%; in the assay on MDA-MB-231 breast, 104%; in the assay on RXF 393 renal, 110%; in the assay with SF-268 CNS, 97.4%; with SF-295 CNS, 101%. Moreover, the growth in the assay with SF-539 CNS was 94.3%; in the assay with UACC-257 melanoma, 104%; with M14 melanoma, 102%; in the assay with HCT-15 colon it was 103%; with HT29 colon, 110%; in the assay with SNB-75 CNS, 88.6%. The growth with SNB-19 CNS was 102%; in the assay on U251 CNS it was 100%; in the assay on SK-MEL-5 melanoma, 95.7%; with LOX IMVI melanoma, 92.9%; with SK-MEL-28 melanoma, 106%; in the assay with SK-MEL-2 melanoma it was 105%.
For the compound `O=c1oc2ccc(I)cc2c(=O)n1-c1ccc(Br)cc1F`, the growth in the assay with K-562 leukemia is 7.02% (active); in the assay with MALME-3M melanoma it was -26.7% (active); in the assay on MDA-MB-231 breast it was -21.2% (active); in the assay with RXF 393 renal, 3.07% (active); in the assay with SF-268 CNS, 9.55% (active); in the assay on SF-295 CNS, -58.1% (active). The growth with SF-539 CNS is 4.36% (active); in the assay on UACC-257 melanoma it was -13.6% (active); in the assay on M14 melanoma it was -0.737% (active); with HCT-15 colon, -7.61% (active); in the assay with HT29 colon, 50%; with SNB-75 CNS it was -18.9% (active). Moreover, the growth with SNB-19 CNS was 18.2%; in the assay with U251 CNS, 0.297% (active); in the assay with PC-3 prostate, 1.7% (active); in the assay on UACC-62 melanoma, -14.7% (active); in the assay on LOX IMVI melanoma, 11.2%; in the assay with SK-MEL-28 melanoma it was 2.3% (active). The growth in the assay with SK-MEL-2 melanoma was -27.7% (active).
